Data as given in PubChem BioAssay AID1117292 (Broad Institute, 2014).
Entries with a potency or affinity are not part of this list. Records with an inconclusive call do not appear. Active and inactive are the calls of the source.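 How the source made its calls: active means compound whose fitted half-maximal dose for signal loss lies within twice the top dose in every replicate test; inconclusive means tests disagree, or flat partial signal loss or poor fit; inactive means every test inactive, flat, rising or too weak.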

Molecular target: Endoplasmic reticulum aminopeptidase 1 (Homo sapiens) (UniProt Q9NZ08)
Experiment: blocking ERAP1 cleavage of leucine-AMC substrate – biochemical, fluorescence plate reader, dry powder, dose response (AID 1117292)
Settings: purified ERAP1, Leu-AMC fluorescence, 60 min; series mostly up to 50 µM; activity change, negative = inhibition: at the top concentration

Endoplasmic reticulum aminopeptidase 1 (Homo sapiens), sequence (Q9NZ08 whole entry, looked up): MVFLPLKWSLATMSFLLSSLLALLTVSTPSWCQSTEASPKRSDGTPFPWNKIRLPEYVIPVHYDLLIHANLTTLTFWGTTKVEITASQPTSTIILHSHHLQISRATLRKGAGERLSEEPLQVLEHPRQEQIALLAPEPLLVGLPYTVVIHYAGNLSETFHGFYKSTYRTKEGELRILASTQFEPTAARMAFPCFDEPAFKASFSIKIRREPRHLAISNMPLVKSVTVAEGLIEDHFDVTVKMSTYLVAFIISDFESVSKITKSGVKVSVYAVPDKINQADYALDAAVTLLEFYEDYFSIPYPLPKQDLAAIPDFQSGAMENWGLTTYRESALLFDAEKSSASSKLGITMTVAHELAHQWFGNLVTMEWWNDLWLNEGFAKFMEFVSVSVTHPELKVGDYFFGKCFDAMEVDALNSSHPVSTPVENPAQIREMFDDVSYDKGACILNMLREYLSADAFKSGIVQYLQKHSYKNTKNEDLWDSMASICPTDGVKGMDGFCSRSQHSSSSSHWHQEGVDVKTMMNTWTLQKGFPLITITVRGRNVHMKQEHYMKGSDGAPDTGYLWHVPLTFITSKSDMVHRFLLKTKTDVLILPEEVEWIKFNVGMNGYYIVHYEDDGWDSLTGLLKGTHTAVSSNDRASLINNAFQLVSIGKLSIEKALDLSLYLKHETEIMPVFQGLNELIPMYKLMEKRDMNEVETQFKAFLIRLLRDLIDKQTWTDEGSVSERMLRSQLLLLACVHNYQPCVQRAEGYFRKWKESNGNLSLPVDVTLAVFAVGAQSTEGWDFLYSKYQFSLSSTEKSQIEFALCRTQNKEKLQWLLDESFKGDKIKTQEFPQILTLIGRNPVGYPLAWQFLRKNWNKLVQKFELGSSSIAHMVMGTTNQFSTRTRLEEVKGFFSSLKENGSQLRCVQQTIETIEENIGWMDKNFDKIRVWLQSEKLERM

Activity change, negative = inhibition, inactive:
O=[N+]([O-])c1ccc(S(=O)(=O)Nc2cc(C(F)(F)F)ccc2N2CCCCC2)c([N+](=O)[O-])c1 -9.84%, COc1ccc(S(=O)(=O)Nc2cc(C(F)(F)F)ccc2N2CCCCC2)cc1 1.12%, CC(=O)N1CCN(C(=O)C2(NC(=O)Nc3ccc(C(F)(F)F)cc3)CCCC2)CC1 26.2%, CC(=O)N1CCN(C(=O)C2(NC(=O)Nc3ccccc3)CCCC2)CC1 11.7%, CC(=O)N1CCN(C(=O)C2(NC(=O)Nc3ccc(C(C)C)cc3)CCCC2)CC1 15.8%, CC(=O)N1CCN(C(=O)[C@@H]2CCN2C(=O)Nc2ccc(C)cc2)CC1 -14.6%, CC(=O)N1CCN(C(=O)C2(NC(=O)NC(C)(C)C)CCCCC2)CC1 -0.89%, CC(=O)N1CCN(C(=O)C2(NC(=O)Nc3ccc(C(C)C)cc3)CCCCC2)CC1 25.4%, COc1ccc(C(=O)O)cc1S(=O)(=O)Nc1cc(C(F)(F)F)ccc1N1CCOCC1 113%, COc1ccc(C(=O)O)cc1S(=O)(=O)Nc1cc(C(F)(F)F)ccc1N(C)C 104%, CC(=O)N1CCN(C(=O)C2(NC(=O)Nc3ccc(C(F)(F)F)cc3)CCCCC2)CC1 7.13%, COc1ccc(C(=O)Nc2cccc(C(F)(F)F)c2)cc1S(=O)(=O)O 36.9%, CC(=O)N1CCN(C(=O)C2(NC(=O)NCCc3ccccc3)CCCCC2)CC1 5.8%, O=S(=O)(Nc1cc(C(F)(F)F)ccc1N1CCCCC1)c1cc(Cl)cc(Cl)c1 15.8%, O=S(=O)(Nc1cc(C(F)(F)F)ccc1N1CCCCC1)c1ccc(Br)cc1 24.4%, N#Cc1ccc(S(=O)(=O)Nc2cc(C(F)(F)F)ccc2N2CCCCC2)cc1 26%, CC(=O)N1CCN(C(=O)C2CCCN2C(=O)Nc2ccc(C)cc2)CC1 (configuration not stated) 17.9%, CC(=O)N1CCN(C(=O)CNC(=O)Nc2ccc(C)cc2)CC1 11.2%, O=[N+]([O-])c1cccc(S(=O)(=O)Nc2cc(C(F)(F)F)ccc2N2CCCCC2)c1 0.757%, O=C(Nc1cc(C(F)(F)F)ccc1N1CCCCC1)c1ccc(S(=O)(=O)O)cc1 28%, COc1cccc(NC(=O)NC2(C(=O)N3CCN(C(C)=O)CC3)CCCCC2)c1 14.7%

outcome, inactive:
CC(=O)N1CCN(C(=O)C2(NC(=O)Nc3ccccc3F)CCCCC2)CC1
